Of roughly 7,900 targets only a part is listed; those with a hit were picked by preference. About 0.6% of all pairs of compound and target were hits.
Assays:
Experiment in all cases: log2 fold change, soluble protein after heating vs DMSO (PISA); higher = thermal stabilisation; K562 cells, 10 uM, 30 min; active = over 0.2 and 3.5 SD of the protein, either way, in both replicates (recomputed)
[1] = compound: CC[C@@H]1C(=O)N(C)c2cnc(Nc3ccc(C(=O)NC4CCN(C)CC4)cc3OC)nc2N1C1CCCC1
Method in brief: (§1)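 K562 cells at 2×10^6 cells/mL were treated with 10 μM compound for 30 min. Aliquots were heated for 3 min across 48°C-58°C, pooled, and extracted in PBS with 0.5% NP-40 at 4°C; soluble protein was the supernatant after 21,000xg for 90 min. Soluble protein was quantified by TMTpro 16plex LC-MS/MS with channel sums equalised, and reported as log2 fold change in thermal stability against DMSO controls, with values from duplicates.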

volasertib = compound: CC[C@@H]1C(=O)N(C)c2cnc(Nc3ccc(C(=O)N[C@H]4CC[C@H](N5CCN(CC6CC6)CC5)CC4)cc3OC)nc2N1C(C)C [volasertib]
Method in brief: as §1

[2] = compound: CC[C@H](C)N1C=C(C2=C(C=C(C=C21)C3=CN=C(C=C3)N4CCNCC4)C(=O)NCC5=C(C=C(NC5=O)C)C)C
Method in brief: as §1

epoxomicin = compound: CC[C@H](C)[C@@H](C(=O)N[C@@H]([C@@H](C)O)C(=O)N[C@@H](CC(C)C)C(=O)[C@]1(CO1)C)NC(=O)[C@H]([C@@H](C)CC)N(C)C(=O)C [epoxomicin]
Method in brief: as §1

[3] = compound: CCn1c(C(=O)N(C2CC2)C2CC2)cc2c3c(ncn3C)c(Nc3cc(C)n(C)n3)nc21
Method in brief: as §1

[4] = compound: CCn1cc(-c2ccnc3[nH]c(-c4cccc(CN(C)C)c4)cc23)c(-c2ccc(NC(=O)N(C)C)cc2)n1
Method in brief: as §1

[5] = compound: CN(C)CC(=O)Nc1ccc2[nH]c(=O)c3ccccc3c2c1
Method in brief: as §1

rosiglitazone = compound: CN(CCOC1=CC=C(C=C1)C[C@H]2C(=O)NC(=O)S2)C3=CC=CC=N3 (racemic) [rosiglitazone]
Method in brief: as §1

[6] = compound: CN1C2=C(C3=C1C(=O)N(N=C3)CC4=CC(=CC=C4)N)SC(=C2)S(=O)C
Method in brief: as §1

[7] = compound: CN1CCC(CNc2ccc3ncc(-c4cccc(OC(F)(F)F)c4)n3n2)CC1
Method in brief: as §1

Sequence of UniProt P18065 (P18065 whole entry, looked up): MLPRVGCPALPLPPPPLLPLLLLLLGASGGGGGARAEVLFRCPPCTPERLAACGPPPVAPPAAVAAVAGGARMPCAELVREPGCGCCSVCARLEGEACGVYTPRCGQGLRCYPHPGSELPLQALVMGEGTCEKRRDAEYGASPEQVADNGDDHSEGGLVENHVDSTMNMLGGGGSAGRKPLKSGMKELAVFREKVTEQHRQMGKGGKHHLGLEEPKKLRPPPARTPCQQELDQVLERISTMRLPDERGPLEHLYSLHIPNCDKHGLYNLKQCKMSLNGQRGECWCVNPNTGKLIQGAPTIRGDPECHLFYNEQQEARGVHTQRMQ
Sequence of UniProt O94889 (O94889 whole entry, looked up): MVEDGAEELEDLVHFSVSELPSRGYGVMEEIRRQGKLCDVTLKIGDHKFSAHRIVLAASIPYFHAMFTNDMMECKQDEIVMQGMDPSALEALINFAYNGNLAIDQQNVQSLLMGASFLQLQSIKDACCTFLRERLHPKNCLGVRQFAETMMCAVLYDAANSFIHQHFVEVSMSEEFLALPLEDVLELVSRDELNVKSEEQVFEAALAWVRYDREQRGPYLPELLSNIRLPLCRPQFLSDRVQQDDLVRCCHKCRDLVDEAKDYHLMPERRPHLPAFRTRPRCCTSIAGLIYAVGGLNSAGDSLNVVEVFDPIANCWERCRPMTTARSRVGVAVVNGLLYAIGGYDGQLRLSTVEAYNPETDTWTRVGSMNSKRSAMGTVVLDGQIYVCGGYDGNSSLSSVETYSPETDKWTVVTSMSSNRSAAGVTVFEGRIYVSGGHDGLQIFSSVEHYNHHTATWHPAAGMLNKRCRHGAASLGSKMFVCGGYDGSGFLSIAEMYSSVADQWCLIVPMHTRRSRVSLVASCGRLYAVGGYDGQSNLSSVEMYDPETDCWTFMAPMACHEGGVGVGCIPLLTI
Sequence of UniProt O95568 (O95568 whole entry, looked up): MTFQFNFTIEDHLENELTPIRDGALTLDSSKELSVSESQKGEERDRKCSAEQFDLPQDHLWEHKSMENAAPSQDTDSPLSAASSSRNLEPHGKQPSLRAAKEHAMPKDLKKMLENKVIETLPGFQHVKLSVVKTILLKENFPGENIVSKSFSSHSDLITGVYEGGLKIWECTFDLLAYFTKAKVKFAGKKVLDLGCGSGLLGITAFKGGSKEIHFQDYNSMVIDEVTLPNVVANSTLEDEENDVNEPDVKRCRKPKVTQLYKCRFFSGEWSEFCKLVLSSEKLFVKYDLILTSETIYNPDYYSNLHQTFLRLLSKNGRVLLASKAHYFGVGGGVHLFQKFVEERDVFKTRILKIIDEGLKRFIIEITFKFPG
Sequence of UniProt P13473 (P13473 whole entry, looked up): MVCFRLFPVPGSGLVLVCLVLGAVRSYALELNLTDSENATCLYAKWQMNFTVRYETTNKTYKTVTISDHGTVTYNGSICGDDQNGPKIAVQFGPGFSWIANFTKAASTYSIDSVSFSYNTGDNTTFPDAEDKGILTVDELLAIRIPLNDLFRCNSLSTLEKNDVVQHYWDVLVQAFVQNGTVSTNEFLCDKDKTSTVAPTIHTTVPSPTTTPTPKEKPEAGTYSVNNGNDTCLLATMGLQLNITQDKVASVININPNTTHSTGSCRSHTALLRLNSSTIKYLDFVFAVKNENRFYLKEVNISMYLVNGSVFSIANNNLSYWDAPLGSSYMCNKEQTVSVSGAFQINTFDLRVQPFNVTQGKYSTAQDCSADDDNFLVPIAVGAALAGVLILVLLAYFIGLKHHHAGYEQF
Sequence of UniProt Q8IYU8 (Q8IYU8 whole entry, looked up): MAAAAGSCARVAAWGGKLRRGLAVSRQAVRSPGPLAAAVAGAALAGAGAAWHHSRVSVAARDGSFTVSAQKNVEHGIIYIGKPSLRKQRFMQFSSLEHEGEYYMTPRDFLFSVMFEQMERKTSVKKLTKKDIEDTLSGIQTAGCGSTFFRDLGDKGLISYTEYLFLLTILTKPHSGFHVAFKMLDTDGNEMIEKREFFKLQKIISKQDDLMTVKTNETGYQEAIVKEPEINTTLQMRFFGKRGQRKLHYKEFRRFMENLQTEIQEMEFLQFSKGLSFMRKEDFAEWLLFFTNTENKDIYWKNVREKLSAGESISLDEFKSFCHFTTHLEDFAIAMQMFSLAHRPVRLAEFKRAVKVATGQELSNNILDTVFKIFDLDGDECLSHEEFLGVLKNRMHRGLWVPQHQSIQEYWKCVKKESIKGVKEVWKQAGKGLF
Sequence of UniProt O00629 (O00629 whole entry, looked up): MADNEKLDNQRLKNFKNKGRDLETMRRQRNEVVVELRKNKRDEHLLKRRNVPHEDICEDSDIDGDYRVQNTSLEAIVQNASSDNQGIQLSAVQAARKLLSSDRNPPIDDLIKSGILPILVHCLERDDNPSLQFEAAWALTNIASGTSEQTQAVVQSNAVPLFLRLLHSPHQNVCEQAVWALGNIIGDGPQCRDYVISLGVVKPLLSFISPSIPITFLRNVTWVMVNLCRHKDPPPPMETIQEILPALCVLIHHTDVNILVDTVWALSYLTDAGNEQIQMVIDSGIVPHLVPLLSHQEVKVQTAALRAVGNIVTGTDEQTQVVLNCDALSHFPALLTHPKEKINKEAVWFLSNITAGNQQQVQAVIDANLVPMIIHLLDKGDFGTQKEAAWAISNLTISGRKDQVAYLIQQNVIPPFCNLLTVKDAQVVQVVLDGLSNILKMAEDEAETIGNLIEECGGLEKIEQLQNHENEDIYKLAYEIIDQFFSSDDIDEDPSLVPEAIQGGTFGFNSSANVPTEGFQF
Sequence of UniProt Q9UHB6 (Q9UHB6 whole entry, looked up): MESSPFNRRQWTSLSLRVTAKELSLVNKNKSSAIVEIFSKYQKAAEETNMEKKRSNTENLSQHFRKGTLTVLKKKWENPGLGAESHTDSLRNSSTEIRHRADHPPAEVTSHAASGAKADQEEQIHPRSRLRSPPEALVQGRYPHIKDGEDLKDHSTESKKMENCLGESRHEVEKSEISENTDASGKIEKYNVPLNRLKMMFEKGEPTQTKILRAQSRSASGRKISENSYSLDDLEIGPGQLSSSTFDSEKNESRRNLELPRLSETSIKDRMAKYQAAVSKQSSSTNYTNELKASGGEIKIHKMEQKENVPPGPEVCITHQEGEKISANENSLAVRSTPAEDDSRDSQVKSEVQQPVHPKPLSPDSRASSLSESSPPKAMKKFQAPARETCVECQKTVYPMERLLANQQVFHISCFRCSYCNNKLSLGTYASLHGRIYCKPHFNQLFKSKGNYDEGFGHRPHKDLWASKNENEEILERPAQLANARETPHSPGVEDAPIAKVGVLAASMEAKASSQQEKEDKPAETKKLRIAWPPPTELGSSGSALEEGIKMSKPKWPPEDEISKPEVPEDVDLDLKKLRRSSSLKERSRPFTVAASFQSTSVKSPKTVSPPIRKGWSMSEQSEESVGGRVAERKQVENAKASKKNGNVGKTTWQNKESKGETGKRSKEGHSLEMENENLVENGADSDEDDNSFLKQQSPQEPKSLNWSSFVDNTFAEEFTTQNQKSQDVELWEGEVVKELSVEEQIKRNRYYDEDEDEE
Sequence of UniProt Q14624 (Q14624 whole entry, looked up): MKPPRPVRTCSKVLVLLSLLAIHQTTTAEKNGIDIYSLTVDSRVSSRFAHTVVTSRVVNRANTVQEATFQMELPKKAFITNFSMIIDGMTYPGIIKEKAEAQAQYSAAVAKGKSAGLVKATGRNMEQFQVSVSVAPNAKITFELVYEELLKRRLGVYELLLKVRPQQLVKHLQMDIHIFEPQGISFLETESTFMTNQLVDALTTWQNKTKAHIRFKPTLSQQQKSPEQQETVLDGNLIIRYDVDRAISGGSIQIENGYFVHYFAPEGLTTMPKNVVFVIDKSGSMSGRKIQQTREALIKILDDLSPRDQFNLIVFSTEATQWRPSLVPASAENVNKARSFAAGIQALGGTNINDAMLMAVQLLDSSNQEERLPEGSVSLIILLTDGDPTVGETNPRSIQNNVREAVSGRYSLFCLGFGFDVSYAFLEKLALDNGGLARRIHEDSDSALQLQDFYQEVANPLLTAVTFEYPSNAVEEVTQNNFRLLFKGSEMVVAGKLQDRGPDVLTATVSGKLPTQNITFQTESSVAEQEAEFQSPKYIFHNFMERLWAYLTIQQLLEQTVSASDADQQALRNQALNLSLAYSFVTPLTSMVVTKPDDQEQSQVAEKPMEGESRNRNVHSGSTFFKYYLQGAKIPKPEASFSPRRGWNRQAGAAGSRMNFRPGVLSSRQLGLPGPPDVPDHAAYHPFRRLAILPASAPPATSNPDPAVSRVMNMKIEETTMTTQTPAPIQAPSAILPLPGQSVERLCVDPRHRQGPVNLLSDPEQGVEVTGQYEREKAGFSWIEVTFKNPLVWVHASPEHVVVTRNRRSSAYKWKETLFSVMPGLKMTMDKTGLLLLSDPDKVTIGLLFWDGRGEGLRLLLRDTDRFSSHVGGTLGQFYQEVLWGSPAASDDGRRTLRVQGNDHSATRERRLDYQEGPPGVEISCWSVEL
Sequence of UniProt O14880 (O14880 whole entry, looked up): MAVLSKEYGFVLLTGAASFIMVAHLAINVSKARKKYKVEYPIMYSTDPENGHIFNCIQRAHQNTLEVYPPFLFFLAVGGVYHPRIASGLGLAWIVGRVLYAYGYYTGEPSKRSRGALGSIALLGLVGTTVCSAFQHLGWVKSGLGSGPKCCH
Sequence of UniProt Q9NQG6 (Q9NQG6 whole entry, looked up): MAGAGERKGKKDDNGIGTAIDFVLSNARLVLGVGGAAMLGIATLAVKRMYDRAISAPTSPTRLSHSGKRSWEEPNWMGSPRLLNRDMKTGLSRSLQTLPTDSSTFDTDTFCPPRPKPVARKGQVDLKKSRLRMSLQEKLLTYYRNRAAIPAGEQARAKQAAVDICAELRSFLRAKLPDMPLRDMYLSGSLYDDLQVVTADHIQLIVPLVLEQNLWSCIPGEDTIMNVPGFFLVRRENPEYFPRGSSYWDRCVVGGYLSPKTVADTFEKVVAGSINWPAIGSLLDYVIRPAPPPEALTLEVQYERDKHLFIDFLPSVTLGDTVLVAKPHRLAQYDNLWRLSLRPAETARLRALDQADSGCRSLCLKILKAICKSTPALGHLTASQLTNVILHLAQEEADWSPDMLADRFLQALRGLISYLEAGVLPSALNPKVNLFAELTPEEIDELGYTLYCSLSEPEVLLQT

Target	log2 fold change [1]	log2 fold change (volasertib)	log2 fold change [2]	log2 fold change (epoxomicin)	log2 fold change [3]	log2 fold change [4]	log2 fold change [5]	log2 fold change (rosiglitazone)	log2 fold change [6]	log2 fold change [7]
METTL18 (UniProt O95568)	0.02 (inactive)	-0.159 (inactive)	0.032 (inactive)	-0.058 (inactive)	0.08 (inactive)	0 (inactive)	0.006 (inactive)	0.062 (inactive)	0.005 (inactive)	0.015 (inactive)
LRRFIP1 (UniProt Q32MZ4)	0.06 (inactive)	0.099 (inactive)	-0.075 (inactive)	-0.019 (inactive)	0.019 (inactive)	0.028 (inactive)	-0.004 (inactive)	-0.007 (inactive)	0.011 (inactive)	0.013 (inactive)
KEL (UniProt P23276)	0.195 (inactive)	-0.085 (inactive)	-0.085 (inactive)	0.063 (inactive)	0.033 (inactive)	-0.013 (inactive)	-0.007 (inactive)	0.024 (inactive)	0.018 (inactive)	0.088 (inactive)
LTN1 isoform 3 (UniProt O94822)	-0.16 (inactive)	-0.459 (active)	0.079 (inactive)	-0.012 (inactive)	-0.075 (inactive)	-0.019 (inactive)	0.043 (inactive)	0.05 (inactive)	0.06 (inactive)	-0.498 (active)
IRAK4 (UniProt Q9NWZ3)	-0.138 (inactive)	-0.299 (inactive)	0.048 (inactive)	0.038 (inactive)	-0.092 (inactive)	-0.033 (inactive)	0.061 (inactive)	0.042 (inactive)	0.029 (inactive)	0.013 (inactive)
MGST3 (UniProt O14880)	-0.005 (inactive)	0.048 (inactive)	-0.107 (inactive)	-0.016 (inactive)	0.066 (inactive)	-0.047 (inactive)	-0.017 (inactive)	-0.043 (inactive)	-0.027 (inactive)	0.097 (inactive)
MIEF1 (UniProt Q9NQG6)	-0.053 (inactive)	-0.098 (inactive)	0.031 (inactive)	0.073 (inactive)	0.019 (inactive)	0.019 (inactive)	0.054 (inactive)	0.041 (inactive)	-0.018 (inactive)	-0.546 (active)
MFF (UniProt Q9GZY8)	-0.007 (inactive)	0 (inactive)	-0.046 (inactive)	0.037 (inactive)	0 (inactive)	0.043 (inactive)	-0.031 (inactive)	0.035 (inactive)	0.031 (inactive)	-0.386 (active)
KPNA1 (UniProt P52294)	-0.039 (inactive)	-0.312 (active)	0.115 (inactive)	-0.051 (inactive)	0.022 (inactive)	0.004 (inactive)	0.055 (inactive)	0.055 (inactive)	0.104 (inactive)	-0.082 (inactive)
KHDC4 (UniProt Q7Z7F0)	-0.063 (inactive)	-0.236 (active)	0.107 (inactive)	0.036 (inactive)	-0.045 (inactive)	-0.057 (inactive)	0.137 (inactive)	0.035 (inactive)	0.071 (inactive)	-0.014 (inactive)
LARP7 isoform 3 (UniProt Q4G0J3)	-0.047 (inactive)	-0.155 (inactive)	0.051 (inactive)	-0.081 (inactive)	0.034 (inactive)	-0.032 (inactive)	0.064 (inactive)	0.003 (inactive)	0.014 (inactive)	-0.075 (inactive)
ITIH4 (UniProt Q14624)	-0.18 (inactive)	-0.311 (inactive)	-0.248 (inactive)	-0.318 (inactive)	0.108 (inactive)	0.102 (inactive)	-0.012 (inactive)	0.129 (inactive)	0.177 (inactive)	-0.413 (inactive)
KPNA4 (UniProt O00629)	-0.008 (inactive)	-0.251 (inactive)	0.033 (inactive)	-0.008 (inactive)	0.038 (inactive)	0.029 (inactive)	0 (inactive)	0.01 (inactive)	-0.066 (inactive)	-0.052 (inactive)
MAP2K3 isoform 3 (UniProt P46734)	-0.041 (inactive)	-0.17 (inactive)	0.09 (inactive)	-0.035 (inactive)	-0.017 (inactive)	0.039 (inactive)	0.038 (inactive)	0.018 (inactive)	-0.054 (inactive)	-0.121 (inactive)
LAMP2 isoform 2 (UniProt P13473)	-0.137 (inactive)	-0.081 (inactive)	-0.078 (inactive)	-0.016 (inactive)	0.028 (inactive)	-0.01 (inactive)	0.012 (inactive)	-0.035 (inactive)	-0.112 (inactive)	-0.485 (active)
IGFBP2 (UniProt P18065)	-0.319 (inactive)	-0.614 (inactive)	-0.167 (inactive)	-0.707 (inactive)	-0.275 (inactive)	0.158 (inactive)	0.003 (inactive)	0.083 (inactive)	0.323 (inactive)	-0.638 (inactive)
LIMA1 isoform 4 (UniProt Q9UHB6)	-0.006 (inactive)	-0.115 (inactive)	-0.021 (inactive)	0.003 (inactive)	-0.015 (inactive)	0 (inactive)	-0.053 (inactive)	-0.01 (inactive)	-0.006 (inactive)	0.086 (inactive)
MCU (UniProt Q8NE86)	-0.147 (inactive)	-0.249 (active)	0.014 (inactive)	0.075 (inactive)	-0.082 (inactive)	-0.048 (inactive)	0.011 (inactive)	0.034 (inactive)	-0.045 (inactive)	-0.23 (active)
KIAA1324L (UniProt A8MWY0)	-0.312 (active)	-0.293 (active)	-0.012 (inactive)	0.015 (inactive)	0.011 (inactive)	-0.019 (inactive)	0.091 (inactive)	0.111 (inactive)	-0.112 (inactive)	-0.14 (inactive)
KLHL18 (UniProt O94889)	0.075 (inactive)	-0.178 (inactive)	-0.123 (inactive)	0.36 (active)	-0.038 (inactive)	-0.01 (inactive)	-0.073 (inactive)	-0.019 (inactive)	0 (inactive)	0.034 (inactive)
KIFBP (UniProt Q96EK5)	-0.007 (inactive)	-0.333 (active)	0.11 (inactive)	-0.035 (inactive)	-0.036 (inactive)	0.017 (inactive)	0.038 (inactive)	0.11 (inactive)	0.095 (inactive)	-0.046 (inactive)
LARP4B (UniProt Q92615)	0.025 (inactive)	-0.15 (inactive)	0.061 (inactive)	-0.037 (inactive)	-0.052 (inactive)	0.073 (inactive)	0.034 (inactive)	-0.02 (inactive)	0.096 (inactive)	-0.218 (inactive)
ILF3 isoform 7 (UniProt Q12906)	0.348 (inactive)	0.356 (inactive)	-0.021 (inactive)	-0.185 (inactive)	-0.02 (inactive)	0.135 (inactive)	-0.101 (inactive)	-0.095 (inactive)	0.146 (inactive)	0.231 (inactive)
MICU2 (UniProt Q8IYU8)	-0.135 (inactive)	-0.118 (inactive)	0 (inactive)	0.067 (inactive)	0.005 (inactive)	-0.046 (inactive)	0.007 (inactive)	-0.017 (inactive)	0.097 (inactive)	-0.309 (active)
MCUR1 (UniProt Q96AQ8)	0.022 (inactive)	0.137 (inactive)	0.006 (inactive)	0.009 (inactive)	-0.027 (inactive)	-0.041 (inactive)	-0.038 (inactive)	0.025 (inactive)	-0.042 (inactive)	-0.115 (inactive)
KDELR2 (UniProt P33947)	0.033 (inactive)	-0.18 (inactive)	-0.089 (inactive)	-0.02 (inactive)	-0.031 (inactive)	-0.016 (inactive)	-0.125 (inactive)	0.017 (inactive)	-0.063 (inactive)	0.255 (inactive)
KIF1B isoform 4 (UniProt O60333)	-0.042 (inactive)	-0.11 (inactive)	0.052 (inactive)	0.039 (inactive)	-0.015 (inactive)	-0.005 (inactive)	0.123 (inactive)	0.059 (inactive)	-0.001 (inactive)	-0.299 (active)
